Unmarked numbers belong to inactive results.
target: T1, USP22 (UniProt Q9UPT9); assay: log2 ratio of Biotin-Ahx-Ub-VS probe labelling (fragment/DMSO); higher = less target engagement (more negative = stronger competition), active = hit call of the paper (q ≤ 0.05, log2 ratio ≤ -1); conditions: compound concentration: 200 uM; treatment time: 3 h
T1 sequence (whole entry): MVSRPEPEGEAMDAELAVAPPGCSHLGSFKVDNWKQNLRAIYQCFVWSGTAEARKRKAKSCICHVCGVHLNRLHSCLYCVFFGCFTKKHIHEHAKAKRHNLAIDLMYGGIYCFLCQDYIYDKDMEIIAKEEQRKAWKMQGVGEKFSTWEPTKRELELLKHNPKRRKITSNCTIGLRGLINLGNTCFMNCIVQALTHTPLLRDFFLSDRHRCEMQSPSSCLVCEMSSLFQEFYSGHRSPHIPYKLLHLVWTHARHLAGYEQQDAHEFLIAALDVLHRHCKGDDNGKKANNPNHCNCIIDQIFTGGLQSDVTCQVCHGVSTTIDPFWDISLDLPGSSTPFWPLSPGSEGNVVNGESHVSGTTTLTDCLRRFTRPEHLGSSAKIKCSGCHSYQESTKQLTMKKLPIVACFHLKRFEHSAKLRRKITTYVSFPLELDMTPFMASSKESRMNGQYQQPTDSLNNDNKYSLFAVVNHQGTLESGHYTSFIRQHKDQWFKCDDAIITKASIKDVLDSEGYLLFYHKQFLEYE
Method: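 Competitive ABPP in HEK293T cell lysate. Lysates were treated with each chloroacetamide fragment at 200 µM for 3 h, then with Biotin-Ahx-Ub-VS (0.5 µM, 1 h), NeutrAvidin-enriched and analysed by diaPASEF LC-MS/MS. Protein LFQ was median-normalised; average log2 ratio is fragment/DMSO from an unpaired t-test (n=3 treated, n=44 DMSO). Hits: q ≤ 0.05, log2 ratio ≤ -1, unique peptides ≥ 2.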

SMILES	log2 ratio of Biotin-Ahx-Ub-VS probe labelling
Cl.O=C(CCl)NCCc1ncc(F)cc1F	-0.0071
O=C(CCl)NCc1ccc(N2CCOCC2)nc1	-0.181
Cc1nc(CC2CCN(C(=O)CCl)CC2)no1	-0.386
Cl.O=C(CCl)N1CCC(n2nc3ccccc3n2)CC1	-0.472
O=C(CCl)N1CCC(c2noc3cc(F)ccc23)CC1	-0.492
Cl.O=C(CCl)NC1(c2ncccn2)CCC1	0.221
COCC1C=CCCN1C(=O)CCl (stereo not given)	-0.0428
Cc1cccn2cc(CCNC(=O)CCl)nc12.Cl	-0.0399
O=C(CCl)N1CCC(C(O)c2ccc(F)cc2)CC1 (stereo not given)	0.13
O=C(CCl)Nc1cc2c(cc1Cl)OCCCO2	0.133
CNC(=O)Cn1cc(NC(=O)CCl)cn1	-0.0499
O=C(CCl)Nc1ccc(N2CCCC2=O)cc1	0.36
O=C(CCl)N1CCCC2CCCCC21 (stereo not given)	-0.0228
O=C(CCl)N1CCC(=C(F)CO)C1	0.192
COc1ccc(-c2csc(NC(=O)CCl)n2)cc1	-0.229
CCN(C(=O)CCl)C1CCCCC1	0.0286
O=C(CCl)N1c2ccccc2NC(=O)C12CCCC2	0.00548
O=C(CCl)Nc1nc(-c2cccs2)cs1	-0.167
CN(CCc1ncc(Br)cn1)C(=O)CCl.Cl	-0.0976
O=C(CCl)N1CCc2sccc2C1	-0.23

SMILES	log2 ratio of Biotin-Ahx-Ub-VS probe labelling
O=C(CCl)N1CCC(c2ccn[nH]2)C1 (stereo not given)	-0.234
Cc1ccc(N(C(=O)CCl)C2C=CS(=O)(=O)C2)cc1 (stereo not given)	0.0416
CC1CCc2onc(CNC(=O)CCl)c2C1 (stereo not given)	0.192
O=C(CCl)NCc1ccc2c(c1)OCO2	-0.126
Cc1ccc(CN(C)C(=O)CCl)o1	-0.454
O=C(CCl)NC1CCS(=O)(=O)c2ccccc21 (stereo not given)	-0.0769
CC(O)CC1CCN(C(=O)CCl)CC1 (stereo not given)	0.037
O=C(CCl)NC1CCCCNC1=O (stereo not given)	-0.0454
O=C(CCl)NC1CCC(C(F)(F)F)CC1 (stereo not given)	0.067
CN(C)C(=O)c1ccc(CNC(=O)CCl)cc1	0.0551
Cl.O=C(CCl)N1CCn2ncc(O)c2C1	-0.609
CN(Cc1nc2ccccc2[nH]1)C(=O)CCl.Cl	0.243
CC(NC(=O)CCl)c1cccc(Cl)c1 (stereo not given)	-0.146
O=C(CCl)Nc1ccc(Cl)c(F)c1	-0.253
Cc1ccccc1C1(CNC(=O)CCl)CCOCC1	-0.0958
O=C(CCl)N[C@H]1CCS(=O)(=O)c2ccccc21	-0.119
CCN(C(=O)CCl)C1CCS(=O)(=O)C1 (stereo not given)	-0.0368
O=C(CCl)NCCc1ccc(F)cc1	0.0853
O=C(CCl)NCCc1ccc2c(c1)OCCO2	0.0144
CCN(Cc1ccc(C#N)cc1F)C(=O)CCl	-0.094
